Measured values as given in PubChem BioAssay AID1117361 (Southern Research Institute, 2015).
Screen size: about 3,600 compounds; about 900 (25%) were called active. How the calls were made is not given here. Not all results are given here. Results with a measured potency or affinity are listed apart.

Each compound was assayed against Protein Tat (Human immunodeficiency virus type 1 group M subtype B (isolate HXB2)) (UniProt P04608) (assay: HIV-1 Tat–TAR interaction blockers – biochemical, fluorescence polarization, FAM-labeled TAR RNA, counter-screen for Vif-APOBEC3G degradation inhibitor project, dose response (AID 1117361)). Settings: Tat-TAR RNA binding; series mostly up to 100 µM; inhibition: at the top concentration.

SMILES	outcome	inhibition
CCCc1ccc(-c2csc(NC(=O)Cc3cccs3)n2)cc1	inactive	–
COC(=O)C1=C(N)Oc2cc(C)n(Cc3cccnc3)c(=O)c2C1c1cccc(OC)c1OC (stereo unspecified)	–	5.41% (inactive)
O=C(OCN1C(=O)c2ccccc2C1=O)C1CCCCC1	–	8.87% (inactive)
COc1cc(-c2n[nH]c(=O)o2)cc(OC)c1OC	–	2.73% (inactive)
COC(=O)/C(=C\Nc1ccccc1)NC(=O)c1ccc(Cl)cc1Cl	–	0.68% (inactive)
CCOc1ccc2nc(NC(=O)CN3CCN(c4ccccn4)CC3)sc2c1	–	4.77% (inactive)
CC1=C(C(=O)OC2CCCCC2)C(c2ccc(C)o2)C2=C(CCCC2=O)N1 (stereo unspecified)	–	0.68% (inactive)
CCOc1ccc(N(C(C)C(=O)NC2CCCCCC2)S(C)(=O)=O)cc1 (stereo unspecified)	–	2.73% (inactive)
CC(NC(=O)/C(C#N)=C/c1cn[nH]c1-c1ccccc1)c1ccccc1 (stereo unspecified)	inactive	–
CCCC[C@@H]1CNC(=S)N1CCc1cccc2ccccc12	inactive	–
Cc1nn(Cc2ccc(F)cc2)c(C)c1NC(=O)c1noc2c1CCc1ccccc1-2	–	0.68% (inactive)
N=c1ccn(Cc2ccc(Cl)cc2)cc1	–	4.73% (inactive)
C=CCc1c(C)nc(C)nc1N/N=C/c1ccc(F)cc1	–	1.36% (inactive)
COCCNC(=S)c1ccc(OC)cc1	–	6.08% (inactive)
CCN(CC)S(=O)(=O)c1ccc(C(=O)NCc2n[nH]c(=S)n2-c2ccccc2OC)cc1	inactive	–
Cc1ccc(N=Cc2nc(-c3ccco3)oc2O)cc1	–	10.1% (inactive)

SMILES	outcome	inhibition
Clc1ccc2nc3ccccn3c2c1	inactive	–
O=C(NC1CCCCC1)n1c(=O)oc2cc(S(=O)(=O)N3CCCCC3)ccc21	–	3.38% (inactive)
CC(C)Cn1c(N)c(C(=O)NCc2cccs2)c2nc3ccccc3nc21	inactive	–
COC(=O)c1ccc(-n2nnnc2SCC(=O)Nc2cc(OC)ccc2OC)cc1	–	9.55% (inactive)
CCOC(=O)N1CCC(N2Cc3cccc(C(=O)Nc4cc(F)ccc4F)c3C2=O)CC1	–	4.73% (inactive)
CC1(C)CC(=O)C=C(Nc2ccccc2NC(=O)c2cnccn2)C1	–	19.6% (inactive)
CCC(C)NS(=O)(=O)c1ccc(NS(=O)(=O)c2ccc(F)cc2)cc1 (stereo unspecified)	inactive	–
O=C(CCc1c[nH]c2ccccc12)N1CCN(c2ccc(O)cc2)CC1	inactive	–
CC(C)CN1C(=O)c2ccc(C(=O)Nc3ccc(O)cc3C(=O)O)cc2C1=O	inactive	–
COC(=O)c1c(NC(=O)CC2NCCNC2=O)sc2c1CCCC2 (stereo unspecified)	inactive	–
Cc1nn(CC(=O)Nc2ccccn2)c(C)c1Br	inactive	–
CCOCCCNC(=O)C1CCN(S(=O)(=O)CC)CC1	–	3.67% (inactive)
CCOC(=O)C(C)N1C(=O)S/C(=C\c2ccc(-c3ccccc3C(=O)O)o2)C1=O (stereo unspecified)	–	28.4% (inactive)
COc1cc(C(=O)Nc2cccc(-c3nc4ncccc4o3)c2C)cc(OC)c1OC	–	4.73% (inactive)
CCC1(C(N)=O)CC2C=CC1C2 (stereo unspecified)	inactive	–
